Screens (PubChem)
A selection: hits, their analogues and other compounds. The true share with any hit is near 1.8%.
RPL19A TOR yeast – alters RPL19A-GFP fluorescence in TOR pathway yeast screen | S. cerevisiae RPL19A-GFP strain, flow cytometry, 3 h; active compounds read low | percent response vs DMSO, % at 10 µM | 330,000 tested, 0.3% active | AID 2025;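 active = percent response vs DMSO below 50%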;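 note: median channel GFP fluorescence of the barcoded RPL19A-GFP strain; lower means less RPL19A-GFP as with rapamycin TOR inhibition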
CIT2-GFP yeast – yeast TOR pathway CIT2-GFP modulation; S. cerevisiae CIT2-GFP strain, flow cytometry, 3 h; 100 means same as DMSO wells; GFP response vs DMSO, % at 10 µM; 320,000 tested, 0.065% active;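 active = GFP response relative to DMSO above a set limit, near the screen mean plus 3 SD, cut at about 150% in these data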;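 note: ratio of well median GFP fluorescence to mean of DMSO wells on the plate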
Myeloid diff 2 – promotes myeloid progenitor differentiation; calls only at 10 µM; 360,000 tested, 1% active; AID 624256; ER-HoxA9 myeloid progenitors, lysozyme-GFP differentiation, flow cytometry;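 active = normalized GFP-positive differentiation at or above the plate's own cutoff, the solvent-only control mean plus 3 SD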;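 note: cells exposed to compound for four days before flow analysis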
LAP4-GFP MLPCN – alters LAP4-GFP fluorescence in TOR pathway yeast screen; AID 2023; GFP response vs DMSO, % at 10 µM; 320,000 tested, 0.34% active; S. cerevisiae LAP4-GFP multiplex, flow cytometry GFP, 3 h; median GFP as percent of DMSO wells;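 active = GFP response vs DMSO above a set limit, about the screen mean plus 3 SD, cut at about 150% in these data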
MEP2-GFP yeast – yeast TOR pathway MEP2-GFP modulation; S. cerevisiae MEP2-GFP strain, flow cytometry GFP, 3 h; 100% = DMSO control level; 330,000 tested, 0.51% active; AID 2016; GFP response vs DMSO, % at 10 µM;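 active = GFP response versus DMSO above a set limit, roughly screen mean plus 3 SD, cut at about 180% in these data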;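 note: median GFP fluorescence of the barcode-gated MEP2-GFP cells per well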
AGP1-GFP MLPCN – modulators of TOR pathway AGP1-GFP in S. cerevisiae | 320,000 tested, 0.02% active | S. cerevisiae AGP1-GFP multiplex flow cytometry, 3 h; GFP as percent of DMSO wells | AID 2066 | GFP response vs DMSO, % at 10 µM;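 active = GFP response relative to DMSO above a set limit, near screen average plus 3 SD, cut at about 150% in these data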;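 note: median GFP channel fluorescence of the gated AGP1 strain per well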
Myeloid diff – compounds promoting myeloid differentiation; shares compounds with Myeloid diff 2; ER-HoxA9 myeloid progenitors, GFP/Mac1 double-positive flow; calls only; 2,300 tested, 2% active; AID 651706;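 active = share of green or green-and-red cells above 9 and 9% in run 1 or 4 and 3% in run 2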
GFP autofluor – flagged as fluorescent in myeloid differentiation counter-screen; ER-HoxA9 myeloid progenitors, no estrogen, GFP autofluorescence flow cytometry; vehicle wells 0%, positive control 100%; shares compounds with Myeloid diff 2; 2,300 tested, 7.4% active; AID 651707; fluorescence response, % (test concentration not listed);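 active = over 5% cells positive for green fluorescent reporter, or over 2% positive for both it and APC stain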
A number is an active result; - = inactive; . = not tested or not shown; + = active, no number; [ ] = remark or other dose.

SMILES	RPL19A TOR yeast	CIT2-GFP yeast	Myeloid diff 2	LAP4-GFP MLPCN	MEP2-GFP yeast	AGP1-GFP MLPCN	Myeloid diff	GFP autofluor
CC(C)NC(=S)N/N=C/c1c[nH]c2ccccc12	-	-	-	-	-	-	.	.
O=c1[nH]c(SCc2nc3c(cnn3-c3ccccc3)c(=O)[nH]2)nc2ccccc12	.	.	+	.	.	.	-	-
Cn1cc(CC(=O)N2CCN(c3ccc(Cl)cc3)CC2)c2ccccc21	-	-	-	-	-	-	-	-
O=C(/C=C/c1ccccc1Cl)Nc1ccncc1	-	-	+	-	-	-	-	-
Cc1c(N/N=C(\C#N)C(=O)c2ccccc2)c(=O)n(-c2ccccc2)n1C	.	.	-	.	.	.	-	6.9
c1ccc(Cn2c(CSc3nnnn3-c3ccccc3)nc3ccccc32)cc1	-	-	-	-	-	-	-	-
CCOc1cc(C(=O)OCC(=O)c2c(N)n(C)c(=O)n(C)c2=O)cc(OCC)c1OCC	-	-	-	-	-	.	.	.
O=C(C[n+]1cccc2ccccc21)c1ccc(Br)cc1	-	-	+	-	-	-	-	-
COc1cc(OC)c(OC)cc1/C=N/NC(=O)c1ccc(CSc2nc(C)cc(C)n2)cc1	-	-	+	-	-	-	-	-
Cc1ccc(C(=O)c2ccccc2C(=O)OCC(=O)NC(C)(C)C)cc1	-	-	-	-	-	-	.	.
CN1/C(=C/C(=S)NC(=O)C2CCC2)C(C)(C)c2ccccc21	-	-	-	-	-	-	-	-
O=C(Nc1ccc(F)cc1)c1ccc(CN2CCc3ccccc3C2)cc1	-	-	-	-	-	-	.	.
COc1ccc(S(=O)(=O)N(C)C[C@@H]2Oc3cc(C#CC4CCCCC4)ccc3S(=O)(=O)N([C@@H](C)CO)C[C@@H]2C)cc1	.	.	-	.	.	.	-	-
Cc1ccc(C)c(N=Nc2nc3ccccc3n2C)c1	-	-	+	-	-	-	-	-
CC1(C)CC(NC(=O)c2sc3cc(Cl)ccc3c2Cl)CC(C)(C)N1	-	-	-	-	-	-	-	-
Cc1cc(C)c(NN=c2c(=O)c3ccccc3c2=O)c(C)c1	-	-	+	-	-	-	-	-
CN(Cc1nc(-c2cnccn2)no1)C1CC(C)(C)NC(C)(C)C1	-	-	-	-	-	-	-	-
O=C(NCC1CCCO1)C1CCN(CC2CCCCC2)CC1 (stereo unspecified)	-	-	-	-	-	-	.	.
N#C/C(=C\c1ccc(N2CCCCC2)o1)C(N)=O	-	-	-	-	-	-	.	.
C=CCOc1ccc(C2C(C(=O)c3ccco3)=C(O)C(=O)N2Cc2cccnc2)cc1 (stereo unspecified)	-	.	-	-	-	-	-	13
Cn1cc(CC(=O)N2CCN(c3ccccc3F)CC2)c2ccccc21	-	-	-	-	-	-	.	.
COc1ccc(S(=O)(=O)N2CCC[C@H]2C(=O)N2CCC[C@H]2C(=O)NCc2ccc(F)cc2F)cc1C	.	.	-	.	.	.	.	.
C[C@H](CO)N1C[C@H](C)[C@@H](CN(C)C(=O)NC2CCCCC2)Oc2c(NC(=O)Nc3ccc(C(F)(F)F)cc3)cccc2C1=O	-	-	-	-	-	-	.	.
c1ccc(COc2cccc(-c3cc4nc(NCCN5CCOCC5)ccn4n3)c2)cc1	.	.	+	.	.	.	-	-
CCc1cccc(NC(=S)N(CCOC)C2CCN(C(C)=O)CC2)c1	-	-	-	-	-	-	.	.
CCCNC(=O)COC(=O)c1ccccc1OCc1ccc(Cl)cc1	-	-	+	-	-	-	-	-
COc1ccc(-c2nnc(SCC(=O)Nc3cc(C)on3)n2C)cc1OC	-	-	+	-	-	-	-	-
